Measured values reported in PubChem BioAssay.
Activity calls are given as the source filed them.

Columns and labels:
[1] = E. coli DRC41 culture turbidity changes, primary screen, E. coli filamentation inducer project, strain DRC41, OD650, 48 h (AID 1152);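 note: E. coli MC1000 strain DRC41 lacking acrAB efflux pump and sulA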; conditions: E. coli DRC41 (acrAB sulA), higher = more signal, called active from +8 up or from −8 down
[2] = small-molecule binders of probe aLefty1, primary screen, biochemical, small-molecule microarray, 635/667 nm fluorescence (AID 1153); conditions: higher = more signal;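 note: score merges spot fluorescence with signal-to-noise ratio from the scanned slide images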
[3] = PSAC antagonists in infected red cells, primary screen, cell-based, P. falciparum Indochina, OD700, 1 h (AID 1154); conditions: P. falciparum Indochina infected RBC osmotic lysis, higher = more signal, called active from +8 up or from −8 down
[4] = PSAC antagonists in infected red cells, primary screen, cell-based, P. falciparum Indochina, OD700, 2 h (AID 1155);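 note: lysis reports solute entry through the parasite surface anion channel PSAC; channel blockers reduce lysis of infected cells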; conditions: P. falciparum Indochina infected erythrocytes, osmotic lysis OD700; higher = more signal, called active from +8 up or from −8 down
[5] = osmotic lysis modulators in infected erythrocytes, primary screen, PSAC antagonist project, cell-based, P. falciparum Indochina, OD700, 3 h (AID 1156); conditions: higher = more signal, called active from +8 up or from −8 down
[6] = PSAC antagonists in infected red cells, primary screen, cell-based, P. falciparum Indochina, OD700, 18 h (AID 1157); conditions: P. falciparum Indochina infected erythrocytes, osmotic lysis OD700, 18 h; higher = more signal, called active from +8 up or from −8 down
[7] = modulators of S6 phosphorylation in cells, primary screen, cell-based, A549, cytoblot, luminescence, serum-stimulated (AID 1158); conditions: A549 phospho-S6 cytoblot, 5 h, higher = more signal;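 note: serum-stimulated A549 lung adenocarcinoma cells; signal is phosphorylated S6 detected by cytoblot immunostaining with HRP secondary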
[8] = molecular target: NADPH oxidase 2 (Homo sapiens) (UniProt P04839); test: NOX2-dependent H2O2 signal modulators, primary screen, NOX inhibitor project, cell-based, HEK293-NOX2, PMA-stimulated, Amplex Red fluorescence (AID 1159); conditions: 45 min, higher = more signal, called active from +8 up or from −8 down; note: test concentration not given here
[9] = molecular target: NADPH oxidase 4 (Homo sapiens) (UniProt Q9NPH5); test: NOX4-dependent H2O2 signal modulators, primary screen, NOX inhibitor project, cell-based, HEK293-NOX4, tetracycline-induced, Amplex Red fluorescence (AID 1160); conditions: 45 min, higher = more signal, called active from +8 up or from −8 down
[10] = molecular target: NADPH oxidase 5 (Homo sapiens) (UniProt Q96PH1); test: NOX5-dependent H2O2 signal modulators, primary screen, NOX inhibitor project, cell-based, HEK293-NOX5, Amplex Red fluorescence (AID 1161); conditions: HEK293-NOX5, ionomycin, 45 min, higher = more signal
[11] = A549 cell viability effects, profiling panel, calcein-AM fluorescence, 48 h, basal (AID 1162); conditions: higher = more signal; note: test concentration not given here
[12] = adipocyte viability effects, profiling panel, cell-based, 3T3-L1 adipocytes, calcein-AM fluorescence, 48 h, basal (AID 1163); conditions: 3T3-L1 adipocytes viability, higher = more signal; note: test concentration not given here
[13] = HepG2 cell viability effects, profiling panel, calcein-AM fluorescence, 48 h, basal (AID 1164); conditions: higher = more signal; note: test concentration not given here
[14] = MM1S cell viability effects, profiling panel, calcein-AM fluorescence, 48 h, basal (AID 1165); conditions: higher = more signal;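 note: viability of MM1S multiple myeloma cells under basal unstimulated conditions; test concentration not given here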
[15] = basal RPMI8226 viability, no added stimulus, profiling panel, cell-based, calcein-AM fluorescence, 48 h, PK04 Diversity Set (AID 1166); conditions: RPMI8226 myeloma viability, higher = more signal;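 note: cells grown under basal conditions without added stimulus; test concentration not given here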
[16] = basal HepG2 mitochondrial membrane potential changes, profiling panel, cell-based, JC-1 fluorescence, 24 h, 100 nL compound (AID 1167); conditions: higher = more signal; note: test concentration not given here
[17] = basal 3T3-L1 adipocyte mitochondrial potential changes, profiling panel, cell-based, JC-1 fluorescence, 3T3-L1 adipocytes, 24 h, 100 nL compound (AID 1168); conditions: JC-1 mitochondrial fluorescence, higher = more signal, called active from +8 up or from −8 down; note: test concentration not given here
[18] = basal RPMI8226 mitochondrial membrane potential changes, profiling panel, cell-based, JC-1 fluorescence, 24 h, 100 nL compound (AID 1169); conditions: RPMI8226 myeloma, JC-1 mitochondrial potential fluorescence, higher = more signal; note: test concentration not given here
[19] = basal MM1S mitochondrial membrane potential changes, profiling panel, cell-based, JC-1 fluorescence, 24 h, 100 nL compound (AID 1170); conditions: higher = more signal; note: test concentration not given here
[20] = A549 lung cancer cell viability effects, profiling panel, resazurin fluorescence, 24 h, PK04 Diversity Set (AID 1171); conditions: higher = more signal, called active from +8 up or from −8 down; note: test concentration not given here

Chain of NADPH oxidase 4 (Homo sapiens) (Q9NPH5 whole entry, looked up): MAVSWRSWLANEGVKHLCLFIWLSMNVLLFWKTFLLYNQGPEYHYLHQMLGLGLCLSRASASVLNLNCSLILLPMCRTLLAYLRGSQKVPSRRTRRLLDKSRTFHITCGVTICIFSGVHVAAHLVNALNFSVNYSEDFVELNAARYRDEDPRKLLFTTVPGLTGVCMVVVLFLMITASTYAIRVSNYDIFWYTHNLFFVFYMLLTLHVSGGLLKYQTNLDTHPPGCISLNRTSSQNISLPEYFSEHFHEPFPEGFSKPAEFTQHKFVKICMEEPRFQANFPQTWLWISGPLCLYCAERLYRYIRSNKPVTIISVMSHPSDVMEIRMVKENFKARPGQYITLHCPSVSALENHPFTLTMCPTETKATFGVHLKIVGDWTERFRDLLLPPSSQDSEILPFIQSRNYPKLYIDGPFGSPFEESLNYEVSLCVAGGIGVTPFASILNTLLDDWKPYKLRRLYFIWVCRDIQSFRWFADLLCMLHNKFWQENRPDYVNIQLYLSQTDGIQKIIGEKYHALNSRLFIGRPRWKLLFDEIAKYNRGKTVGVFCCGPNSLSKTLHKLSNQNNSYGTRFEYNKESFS
Chain of NADPH oxidase 5 (Homo sapiens) (Q96PH1 whole entry, looked up): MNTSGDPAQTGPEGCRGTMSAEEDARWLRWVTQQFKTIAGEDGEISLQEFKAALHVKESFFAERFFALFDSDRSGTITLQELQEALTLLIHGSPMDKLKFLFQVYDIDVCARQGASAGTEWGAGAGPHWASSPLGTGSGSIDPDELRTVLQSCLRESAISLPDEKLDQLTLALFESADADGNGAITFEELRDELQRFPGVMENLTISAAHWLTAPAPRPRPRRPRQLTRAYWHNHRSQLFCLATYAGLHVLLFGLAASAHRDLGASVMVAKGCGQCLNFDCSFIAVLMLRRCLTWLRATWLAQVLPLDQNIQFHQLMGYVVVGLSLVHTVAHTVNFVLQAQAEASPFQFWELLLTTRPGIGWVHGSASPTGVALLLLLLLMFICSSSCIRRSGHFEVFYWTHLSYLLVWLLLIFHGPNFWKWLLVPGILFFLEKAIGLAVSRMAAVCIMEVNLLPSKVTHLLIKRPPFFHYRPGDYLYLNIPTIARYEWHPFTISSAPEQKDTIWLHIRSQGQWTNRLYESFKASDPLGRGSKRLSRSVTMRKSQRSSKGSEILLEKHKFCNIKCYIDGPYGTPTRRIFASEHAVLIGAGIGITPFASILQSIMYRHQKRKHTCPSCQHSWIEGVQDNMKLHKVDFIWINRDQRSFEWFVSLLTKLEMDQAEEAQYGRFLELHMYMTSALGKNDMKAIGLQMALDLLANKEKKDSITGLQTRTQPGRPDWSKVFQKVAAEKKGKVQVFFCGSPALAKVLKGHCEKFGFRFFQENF
Chain of NADPH oxidase 2 (Homo sapiens) (P04839 whole entry, looked up): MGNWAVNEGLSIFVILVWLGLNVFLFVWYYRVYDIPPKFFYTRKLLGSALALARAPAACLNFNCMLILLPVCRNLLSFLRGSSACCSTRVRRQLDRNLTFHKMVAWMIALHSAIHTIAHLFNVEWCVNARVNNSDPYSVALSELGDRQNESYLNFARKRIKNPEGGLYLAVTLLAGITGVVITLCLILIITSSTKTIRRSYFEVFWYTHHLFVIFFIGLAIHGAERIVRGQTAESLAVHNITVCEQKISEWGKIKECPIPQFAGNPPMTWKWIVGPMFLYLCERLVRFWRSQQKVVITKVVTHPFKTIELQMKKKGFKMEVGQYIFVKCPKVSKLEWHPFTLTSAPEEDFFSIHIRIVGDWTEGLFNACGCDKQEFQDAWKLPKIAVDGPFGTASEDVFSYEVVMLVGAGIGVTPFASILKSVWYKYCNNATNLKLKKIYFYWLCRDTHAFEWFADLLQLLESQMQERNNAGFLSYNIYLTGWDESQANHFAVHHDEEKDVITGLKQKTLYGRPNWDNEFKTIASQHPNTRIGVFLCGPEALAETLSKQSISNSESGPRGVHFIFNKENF

SMILES	z-score [1]	composite z-score [2]	z-score [3]	z-score [4]	z-score [5]	z-score [6]	z-score [7]	z-score [8]	z-score [9]	z-score [10]	z-score [11]	z-score [12]	z-score [13]	z-score [14]	z-score [15]	z-score [16]	z-score [17]	z-score [18]	z-score [19]	z-score [20]
COc1cccc(C[C@H]2C[C@@H](CO[Si](C(C)C)(C(C)C)C(C)C)N3C(=O)[C@@]4(C(C)=O)O[C@@]23[C@@H]2C(=O)N(C)C(=O)[C@@H]24)c1	-0.848 (inactive)	-0.0061	1.31 (inactive)	0.576 (inactive)	-0.176 (inactive)	0.0375 (inactive)	-0.669	-0.175 (inactive)	0.746 (inactive)	0.181	-2.05	0.202	-0.342	-1.9	-1.38	-1.64	1.29 (inactive)	-0.846	-0.661	0.712 (inactive)
CC(c1ccccc1)C(O)C1C=CC2C(=O)N(c3ccccc3)C(=O)C2N1Nc1ccc(C#N)cc1 (stereo not given)	1.16 (inactive)	0.379	14 (active)	1.58 (inactive)	0.832 (inactive)	0.264 (inactive)	1.38	-1.9 (inactive)	-4.04 (inactive)	-2.65	1.71	-0.582	1.49	0.401	-0.0442	-0.372	0.0393 (inactive)	-0.0416	0.222	0.413 (inactive)
COc1ccc(CC[C@H](O)c2cccc(OCC(=O)OC(C)(C)C)c2)cc1	-0.636 (inactive)	0.163	22.8 (active)	6.97 (inactive)	0.597 (inactive)	0.794 (inactive)	0.118	-2.52 (inactive)	-0.941 (inactive)	-4.03	-1.42	0.71	-2.12	-2.52	-1.31	-2.71	1.69 (inactive)	-0.84	-0.835	0.41 (inactive)
CN(C)C(=O)[C@]1(Cc2ccccc2CN=[N+]=[N-])N=C(c2ccc(OCCCO)cc2)O[C@@H]1c1ccccc1N=[N+]=[N-]	-0.174 (inactive)	0.413	33.2 (active)	30 (active)	2.99 (inactive)	9.81 (active)	-0.0847	-1.25 (inactive)	0.807 (inactive)	-0.474	-0.691	0.287	-0.923	-1.33	-2.16	0.271	2.38 (inactive)	-0.997	-1.29	-1.42 (inactive)
COCCn1c(C(=O)N2CCCC2)cc2c1C[C@H]1CN(C(=O)c3ccccc3)[C@@](Cc3ccccc3)(C(=O)OC)[C@@H]21	-0.91 (inactive)	1.46	1.46 (inactive)	0.103 (inactive)	1.98 (inactive)	1.01 (inactive)	1.09	0.582 (inactive)	-0.6 (inactive)	-3.94	-1.94	-0.239	-0.768	0.0841	-1.37	0.678	-0.416 (inactive)	-0.803	-0.688	-0.0413 (inactive)
COc1cc2c(cc1O)C(c1ccc(CN3CCCC3)cc1)N(Cc1ccc([N+](=O)[O-])o1)CC2 (stereo not given)	-0.715 (inactive)	-0.257	23.1 (active)	7.28 (inactive)	-0.176 (inactive)	0.818 (inactive)	-0.683	-3.89 (inactive)	-2.56 (inactive)	-3.64	-0.731	0.0389	0.0023	0.279	-0.0679	-2.18	-2.19 (inactive)	0.733	-0.307	-0.679 (inactive)
COc1ccc(CCNC(=O)[C@@H]2c3ccccc3C(=O)N(CC34CC5CC(CC(C5)C3)C4)[C@H]2c2ccc(CO)cc2)cc1	0.414 (inactive)	-0.0982	5.38 (inactive)	0.345 (inactive)	0.68 (inactive)	-0.484 (inactive)	1.15	-2.37 (inactive)	-1.91 (inactive)	-5.14	0.263	1.63	0.463	-1.39	-0.559	1.47	-0.138 (inactive)	-0.435	-0.0819	0.228 (inactive)
CCOC(=O)C[C@H]1[C@H](OC(=O)c2ccc(-c3ccccc3)cc2)[C@@H](NC(=O)CC(C)C)c2cc(OCCCO)ccc2N1C(=O)Cc1ccc(OC)cc1	-0.931 (inactive)	-0.323	3.94 (inactive)	0.786 (inactive)	-0.348 (inactive)	0.261 (inactive)	-0.0775	-0.521 (inactive)	1.12 (inactive)	2.11	-0.39	0.22	-0.114	-1.7	-0.194	0.593	-1.43 (inactive)	0.908	0.185	0.207 (inactive)
Cc1ccc(F)cc1S(=O)(=O)N[C@@H]1CCN(Cc2ccc3c(c2)OCO3)C1	-3.25 (inactive)	-0.0984	1.36 (inactive)	0.491 (inactive)	0.076 (inactive)	0.329 (inactive)	-0.0688	-0.438 (inactive)	-0.228 (inactive)	-0.687	0.923	-0.447	0.326	0.361	-0.525	-0.184	-0.0208 (inactive)	0.302	-0.591	-0.156 (inactive)
CN(C)C(=O)[C@@]1(CCS(=O)(=O)c2ccccc2)N=C(c2ccc(OCCCO)cc2)O[C@H]1c1ccccc1N=[N+]=[N-]	0.395 (inactive)	-0.148	28.1 (active)	27.4 (active)	1.78 (inactive)	2.09 (inactive)	-0.76	-2.01 (inactive)	-0.478 (inactive)	-0.984	0.137	-0.471	1.27	-1.68	-0.941	0.121	-0.477 (inactive)	-1.32	-0.591	-0.217 (inactive)
CC(=O)c1ccc(C(O)C2C=CC3C(=O)NC(=O)C3N2Nc2ccc(Cl)cc2Cl)cc1 (stereo not given)	-2.32 (inactive)	0.0267	2.38 (inactive)	0.738 (inactive)	1.15 (inactive)	1 (inactive)	-0.497	-0.826 (inactive)	-5.81 (inactive)	-3.8	-0.807	-0.458	-1.28	-0.124	-0.344	-0.976	-1.4 (inactive)	0.574	0.863	-0.743 (inactive)
COc1cc(OC)c(C(O)C2C=CC3C(=O)N(c4ccccc4)C(=O)C3N2Nc2ccccc2F)cc1Br (stereo not given)	-1.76 (inactive)	0.692	7.23 (inactive)	2.36 (inactive)	0.449 (inactive)	1.54 (inactive)	-0.822	-1.32 (inactive)	-4.43 (inactive)	-2.21	-1.06	-1.41	0.302	-0.303	-0.308	-2.04	-1.17 (inactive)	0.26	-0.645	-0.568 (inactive)
CC(C)(C)OC(=O)CC[C@]1(C(N)=O)N=C(c2ccc(OCCCO)cc2)O[C@H]1c1ccccc1CN=[N+]=[N-]	0.434 (inactive)	0.5	21.6 (active)	5.64 (inactive)	-0.173 (inactive)	0.223 (inactive)	0.0054	0.709 (inactive)	-0.508 (inactive)	1.26	0.249	0.434	0.088	-0.0887	-0.387	-1.01	0.352 (inactive)	0.469	0.0608	0.316 (inactive)
CCCCC(O)C1C=CC2C(=O)NC(=O)C2N1Nc1ccccn1 (stereo not given)	-2.16 (inactive)	0.235	-0.162 (inactive)	0.387 (inactive)	-0.343 (inactive)	0.483 (inactive)	-1.11	-1.48 (inactive)	-2.5 (inactive)	-2.17	-0.795	-0.291	1.18	0.106	0.0087	-1.68	-0.285 (inactive)	0.617	-0.00704	-0.751 (inactive)
N#Cc1ccc(C(O)C2C=CC3C(=O)NC(=O)C3N2Nc2ccccn2)cc1 (stereo not given)	0.261 (inactive)	0.0341	0.104 (inactive)	-0.88 (inactive)	-0.138 (inactive)	-1.01 (inactive)	-0.0329	-1.73 (inactive)	-2.92 (inactive)	-1.67	0.517	-0.239	1.43	0.435	-0.792	-0.183	-0.277 (inactive)	0.274	-0.839	-1.36 (inactive)
CC(C)C[C@H]1NC(=O)[C@@H](C)NC(=O)[C@@]23C(=O)N[C@@H](Cc4ccccc4)C2[C@H](C)[C@@]2(C)O[C@H]2C3/C=C/C/C=C\CNC1=O (stereo not given in full)	-0.743 (inactive)	-0.431	0.522 (inactive)	-0.437 (inactive)	-0.435 (inactive)	-0.111 (inactive)	-0.175	-0.115 (inactive)	1.11 (inactive)	0.407	0.65	0.305	-0.363	-0.256	-0.64	-0.553	0.023 (inactive)	0.471	0.191	-0.0639 (inactive)
CCOC(=O)C1=CC[C@@H](c2ccc(F)cc2)N(S(=O)(=O)c2ccc(C)cc2)[C@H]1c1ccc([N+](=O)[O-])cc1	0.251 (inactive)	-0.0946	1.83 (inactive)	1.12 (inactive)	-0.186 (inactive)	1.22 (inactive)	-0.399	1.36 (inactive)	0.856 (inactive)	1.4	-0.606	-0.415	-0.661	-0.724	0.192	1.65	-0.754 (inactive)	0.235	-0.862	1.8 (inactive)
COc1ccc(NC(=O)O[C@H]2[C@H](OC(=O)Nc3ccc4c(c3)OCO4)[C@H](OC(=O)Nc3ccc4c(c3)OCO4)[C@@H](OC)O[C@@H]2CO)cc1	-0.723 (inactive)	0.114	13.7 (active)	1.26 (inactive)	0.99 (inactive)	0.597 (inactive)	-0.0897	-1.54 (inactive)	-0.399 (inactive)	-1.64	-0.798	0.568	-0.54	-0.714	-0.983	-0.0127	-0.213 (inactive)	-0.685	-1.19	-0.339 (inactive)
